Source: PubChem BioAssay (National Center for Advancing Translational Sciences (NCATS))
AmpC inh no detg: qHTS Inhibitors of AmpC Beta-Lactamase (assay without detergent); AmpC nitrocefin hydrolysis, absorbance 480 nm, 0.0001% Triton; AID 485341, 2010; 330,000 tested, 0.52% active; P00811; Potency, µM (doses to about 57.1 µM), inactives show at the highest dose activity change, negative = inhibition, actives largely listed as inhibitors;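 note: plate controls were no compound for no effect and no enzyme for full effect; nearly all actives have a fitted effect of over 20% in size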
Target sequence (P00811 whole entry, looked up): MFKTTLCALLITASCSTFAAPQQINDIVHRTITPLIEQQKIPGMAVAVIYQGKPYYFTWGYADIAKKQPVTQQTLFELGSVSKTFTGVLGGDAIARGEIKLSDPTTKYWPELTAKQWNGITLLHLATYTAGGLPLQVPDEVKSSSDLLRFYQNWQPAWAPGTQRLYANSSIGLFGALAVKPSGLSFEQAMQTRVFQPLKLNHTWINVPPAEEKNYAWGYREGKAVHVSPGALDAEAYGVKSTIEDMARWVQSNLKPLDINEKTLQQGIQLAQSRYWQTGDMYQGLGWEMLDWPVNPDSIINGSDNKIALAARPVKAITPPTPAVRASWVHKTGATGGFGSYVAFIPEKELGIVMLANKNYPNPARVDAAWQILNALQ
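20 mM phosphate pH 7.0 + 0.01% (detergent screen) or 0.0001% Triton X-100; 5.3 nM AmpC reagent; cpd preinc 15 min RT; nitrocefin (800 uM stock) to start; A480 q20 s × 4 min; Activity was normalised to no-enzyme and no-compound control wells.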
LmPK inh: qHTS Assay for Inhibitors of Leishmania Mexicana Pyruvate Kinase (LmPK); Potency, µM (top dose mostly 57.5 µM), inactives show at the top dose activity change, negative = inhibition, most hits filed as inhibitors; 290,000 tested, 0.37% active; purified LmPK, Kinase-Glo ATP luminescence, 1 h; Q27686
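Purified LmPK (0.1 nM) with 0.5 mM PEP and 0.1 mM ADP in imidazole buffer pH 7.2 with MgCl2/KCl, 1 h at room temperature. ATP formed was read by luciferase luminescence and normalized to no-enzyme and uninhibited controls.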
AmpC detergent: qHTS Inhibitors of AmpC Beta-Lactamase (assay with detergent); P00811; AmpC hydrolysis of nitrocefin, absorbance 480 nm, 0.01% Triton; Potency, µM (highest dose often 114 µM), for the others: at the top dose activity change, negative = inhibition, most hits filed as inhibitors; 370,000 tested, 0.041% active;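 note: 0% = no-compound wells and -100% = no-enzyme wells; nearly all actives have a fitted effect of over 25% in size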
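AmpC (5.3 nM in the dispensed reagent) in 20 mM phosphate pH 7.0 with 0.01% (detergent screen) or 0.0001% Triton X-100 was preincubated with compounds for 15 min at room temperature. Nitrocefin was then added from an 800 uM solution, and hydrolysis was followed at 480 nm.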
AMA1-RON2 inh: qHTS for Inhibitors of AMA1-RON; Towards Development of Antimalarial Drug Lead: Primary Screen; Plasmodium falciparum AMA1 (3D7) - RON2 peptide interaction; AlphaScreen AMA1-biotinylated RON2 peptide binding; Potency, µM (highest dose often 58.2 µM), without a hit: top-dose activity change, negative = inhibition, hits mostly inhibitors; 360,000 tested, 0.2% active; AID 720542, 2013;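 note: 0% = vehicle wells and -100% = peptide control; nearly all actives have a fitted effect of over 45% in size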
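AMA1 (3D7) with his tag at 25 nM final met compounds first, then biotinylated RON2 peptide at 25 nM; detection used donor plus acceptor beads, 10 µg/mL apiece, read by AlphaScreen after 30 min at room temperature.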
Giardia FBPA inh: qHTS Assay for Inhibitors of Fructose-1,6-bisphosphate Aldolase from Giardia Lamblia. A8B2U2. purified Giardia FBPA. Potency, µM (doses to about 59.6 µM), inactives show at the highest dose activity, negative = inhibition, most hits filed as inhibitors. 290,000 tested, 0.71% active. AID 2451, 2010; note: nearly all actives have a fitted effect of over 55% in size
Target sequence (A8B2U2 whole entry, looked up): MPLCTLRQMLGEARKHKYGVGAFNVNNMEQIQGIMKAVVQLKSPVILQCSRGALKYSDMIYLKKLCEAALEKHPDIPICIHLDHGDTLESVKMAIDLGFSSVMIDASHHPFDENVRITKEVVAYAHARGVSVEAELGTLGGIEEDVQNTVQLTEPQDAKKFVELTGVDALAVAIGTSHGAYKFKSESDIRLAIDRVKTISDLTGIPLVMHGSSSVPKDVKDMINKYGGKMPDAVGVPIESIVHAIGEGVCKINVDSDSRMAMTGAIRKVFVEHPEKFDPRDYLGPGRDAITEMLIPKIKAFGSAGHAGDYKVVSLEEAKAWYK
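40 nM FBPA preincubated 10 min at RT with compound (up to 57.5 uM final), then substrate plus GAPDH/TPI/NAD/arsenate coupling and diaphorase/resazurin added. Fluorescence read after 20 min at RT, 525/598 nm.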
Active calls of the source: *; ? = inconclusive; . = no result given; ! = a repeat was not active; [ ] = remark or other dose. Sampled rows, rich in hits. Any-hit rate of the full collection: about 1.3%. Calls come from the whole dose curve; as a rule, active = well fitted curve in the direction sought with a large enough effect; inconclusive = small, poorly fitted or top-dose-only effect, or another doubt; inactive = no such curve, though single readings can be large; an effect the other way counts as inactive or inconclusive. Unless noted, % is set by controls: 0 for no effect and ±100 for the full control effect; potency is the fitted concentration of half-maximal effect.

SMILES	AmpC inh no detg	LmPK inh	AmpC detergent	AMA1-RON2 inh	Giardia FBPA inh
O=C(O)c1ccc(-c2nc(-c3ccc(Cl)c(Cl)c3)cs2)cc1	-39.1%	-9.7%	3.3%	-1.7%	2.1%
O=[N+]([O-])c1cccnc1N1CCN(Cc2ccc3c(c2)OCO3)CC1	-9.1%	-13.7%	-14.5%	?	?
Cc1cc(C)c(NC(=O)CSc2nnc(-c3ccccn3)n2N)c(Cl)c1	-4.0%	-5.3%	-8.3%	17.8µM*	4.5%
CC[n+]1ccc(C[n+]2ccccc2)c2ccccc21	?	-0.9%	31.6µM*	-4.2%[11.6 µM]	?
CC1CN(CN2C(=O)c3ccccc3C2=O)CC(C)O1 (configuration not stated)	5.62µM*	3.1%	9.7%	-4.8%	0.0%
Cc1ccc(C(=O)COC(=O)c2cccs2)cc1	-18.9%	?	-8.1%	5.5%	4.8%
CC(C)c1cc(C(=O)NNC(=S)NC2CCCCC2)cs1	14.1µM*	-3.0%	5.5%	95.7%	.
COc1cc(OC)c(C(=O)OCC(=O)NCC2CCCCC2)cc1OC	14.0%	.	?	8.0%	.
C=CCn1c(-c2csc3ccccc23)n[nH]c1=S	-31.9%	11.2µM*	1.5%	58.0%	-7.6%
C[C@@H]1CN([C@H](C)CO)C(=O)CCCn2nncc2CO[C@H]1CN(C)S(=O)(=O)c1ccc(C#N)cc1	.	.	.	-3.1%	.
O=C(O)c1ccc(-c2nnc(-c3ccc([N+](=O)[O-])cc3)o2)cc1	-8.8%	1.5%	2.9%	46.1%	-2.2%
Clc1cccc(Cl)c1/C=C/c1nc2ccccc2[nH]1	-47.1%	?	-12.9%	9.1%	-14.4%
CC(C)C1C(=O)N(Cc2cn(CCC3OCCO3)nn2)CCS(=O)(=O)N1Cc1ccc(-c2cccc(N(C)C)c2)cc1 (configuration not stated)	.	.	.	17.8µM*	.
Cc1noc(C)c1S(=O)(=O)N1CCN(Cc2ccc3c(c2)OCO3)CC1	7.08µM*	-0.3%	-16.2%	-5.9%	11.0%
CCOC(=O)c1c(-n2c(C)cc(C=C3C(=O)NC(=O)NC3=O)c2C)sc2c1CCCC2	0.4%	4.2%	2.4%	-10.7%	4.6%
CCCOc1ccc(C(=O)NC(=S)Nc2nc3ccc(C)cc3s2)cc1	-2.8%	-0.8%	?	.	3.7%
Cc1ccccc1-n1c(-c2cccnc2)n[nH]c1=S	.	11.2µM*	0.6%	-3.1%	?
CN(C)c1ccc(-n2cccc2)cc1	-4.5%	1.4%	-1.2%	20µM*	4.1%
OC(COc1ccc2ccccc2c1)CN1CCN(c2ccc(F)cc2)CC1 (configuration not stated)	39.8µM*	-3.1%	?	6.9%	0.0%
O=C(NCC[C@H]1CC[C@@H](NC(=O)C2CCC2)[C@@H](CO)O1)c1cc(Cl)cc(Cl)c1	.	.	.	-4.5%	.
COc1cc(C2CC(=O)Oc3c(C(CCN4CCOCC4)c4ccc(N(C)C)cc4)c(OC)cc(OC)c32)cc(OC)c1OC (configuration not stated)	222.8%	4.4%	0.0%	?	-3.5%
COc1cc(OC)c2c(-c3ccccc3)cc(=O)oc2c1C(CCN1CCN(c2ccccc2)CC1)c1ccc(N(C)C)cc1 (configuration not stated)	69.1%	0.4%	2.7%	7.94µM*	-4.0%
CC1=NN(c2ccc(C(=O)O)c(N)c2)C(=O)C1	-23.4%	3.3%	-8.8%	-13.8%	7.06µM*
S=c1[nH]nc(-c2cccc3ccccc23)n1-c1cccnc1	-26.5%	12.6µM*	4.3%	48.3%	-1.8%
COc1cccc(/C(O)=C/c2nc3ccc(C(=O)NCCc4ccc(Cl)cc4)cc3[nH]c2=O)c1	-24.3%	-0.8%	-1.3%	7.3%	0.8%
SMILES	AmpC inh no detg	LmPK inh	AmpC detergent	AMA1-RON2 inh	Giardia FBPA inh
Clc1ccc(N=c2ssnc2Cl)nc1	-5.0%	1.8%	7.1%	11.6%	0.3%
COc1ccc(Cl)cc1NC(=O)COC(=O)c1cc(NS(=O)(=O)c2cccs2)ccc1O	20µM*	3.7%	-11.8%	10.3%	-2.4%
CSc1ccc(/C=N/NC(=O)c2cccc(O)c2)cc1	-35.7%	8.91µM*	-6.3%	-3.1%	-1.7%
COc1ccc(C2CC(c3ccccc3)Oc3cc4c(cc32)OCO4)cc1 (configuration not stated)	.	.	.	.	15.8µM*!
O=C(COc1ccc(Cl)cc1Cl)Nc1ccccn1	-1.7%	5.01µM*	7.6%	8.8%	-7.8%
CCOC(=O)N1CCC(c2cc(=O)n3[nH]cc(C(=O)OC)c3n2)CC1	7.94µM*	-0.3%	?	7.2%	-7.6%
COc1cc(/C=C2\SC(=S)NC2=O)ccc1OS(=O)(=O)c1ccccc1	-25.1%	-4.3%	2.3%	.	13.5%
S=c1[nH]nc(-c2cccs2)n1/N=C/c1cn(-c2ccccc2)nc1-c1ccccc1	3.98µM*	3.2%	-6.2%	58.3%	-0.9%
CN1/C(=N\O)c2cccc3cccc1c23	-19.6%	-1.6%	-17.9%	11.7%	8.91µM*
CCOC(=O)c1ccc(N/C=C/C(=O)c2ccc(OC)c(OC)c2)cc1	-8.1%	1.3%	-8.3%	-3.3%	1.0%
CC(N)(Cc1ccc(O)cc1)C(=O)O (configuration not stated)	.	.	.	.	-1.3%
Nc1nc(Nc2ccc(Cl)cc2)nc2ccccc12	-32.3%	17.8µM*	2.1%	-15.6%	-9.6%
Cc1occc1C(=O)Nc1ccc2c(c1)OCO2	-43.1%	14.1µM*	-11.6%	21.3%	-2.0%
CCOC(=O)CNC(=O)C(Cc1ccccc1)NC(=O)OCc1ccccc1 (configuration not stated)	1.2%	14.1µM*	-1.4%	0.0%	3.4%
COCCNc1nc(Nc2ccc(C)cc2C)c2sccc2n1	.	.	.	-5.5%	.
COc1ccc(C(=O)Nc2ccccc2-c2nc3ccccc3s2)c(OC)c1	.	.	4.9%	.	.
CCOC(=O)CCc1c(C)c2cc3c(c(C)c2oc1=O)OCN(CCc1ccccc1OC)C3	.	.	-6.1%	.	.
O=C(C=Cc1ccc2c(c1)OCO2)OCC=Cc1ccc2c(c1)OCO2	.	.	.	12.2%	.
Clc1nssc1=Nc1ccc(Br)cc1	-31.4%	1.9%	-5.0%	-25.1%	?
Cc1cc(C)c(S(=O)(=O)N2CCN(Cc3ccc4c(c3)OCO4)CC2)cc1C	.	.	0.4%	.	.
Cc1cc(C(=O)Nc2ccccn2)cs1	-28.6%	14.1µM*	-3.1%	-4.9%	0.0%
CC1(C(=O)Nc2cccc(NS(C)(=O)=O)c2)CCN1CCc1ccccc1 (configuration not stated)	.	.	.	22.7%	.
